# High-throughput results as filed in PubChem BioAssay.
# Only some compounds are listed: those with a hit (about 1.1% of all), similar ones and a draw of the others.
# Integrin act MD: integrin-mediated muscular dystrophy alleviation activation. alpha7betagal myoblasts, beta-gal FDG fluorescence, 48 h. Potency, µM (titrated, usually from 38.3 µM), most hits filed as activators. 350,000 tested, 0.064% active. AID 624291; note: nearly all actives have a fitted effect of over 60% in size
#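 alpha7betagal+/- myoblasts (passage 13, 250/well) treated 48 h at 37C with compounds at 1:260 dilution of DMSO stock. Lysed, then beta-galactosidase activity read as FDG fluorescence (ex 480/em 540) after 30 min, with pre-read for autofluorescence.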
# PI4K2A inh: PI4K2A (human) kinase inhibition. 420,000 tested, 0.13% active. purified PI4K2A, ADP-Glo luminescence, 1 h; hits give low values. activity change, negative = inhibition, % at 76.9 µM; in the data active = activity change below about -50%; inconclusive = mostly about -30% to -49%
# Target sequence (Q9BTU6 whole entry, looked up): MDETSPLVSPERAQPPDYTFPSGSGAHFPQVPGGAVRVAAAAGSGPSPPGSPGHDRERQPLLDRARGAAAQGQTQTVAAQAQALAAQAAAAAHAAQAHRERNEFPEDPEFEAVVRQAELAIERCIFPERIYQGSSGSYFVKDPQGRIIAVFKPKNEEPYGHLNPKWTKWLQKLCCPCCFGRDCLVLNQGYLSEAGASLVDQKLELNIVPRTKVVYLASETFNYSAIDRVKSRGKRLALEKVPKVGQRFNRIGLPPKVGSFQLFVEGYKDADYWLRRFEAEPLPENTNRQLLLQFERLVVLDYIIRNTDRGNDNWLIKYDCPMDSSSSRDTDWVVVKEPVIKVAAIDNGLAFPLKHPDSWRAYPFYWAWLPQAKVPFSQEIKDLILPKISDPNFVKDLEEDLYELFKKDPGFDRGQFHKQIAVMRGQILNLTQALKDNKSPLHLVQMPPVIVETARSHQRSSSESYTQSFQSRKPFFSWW
#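 ADP-Glo luminescence measured ADP generated by PI4K2A enzyme (4 ug/mL before mixing) with 1.2 mM PI substrate (pre-mix) and 300 microM ATP (pre-mix). Tris pH7.5 buffer with MgCl2, Triton X-100; 1 h reaction at ambient temperature.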
# rTrxR1 inhibitor: blocks rat thioredoxin reductase 1. recombinant rTrxR1, NADPH fluorescence consumption, selenite substrate. Potency, µM (titrated, usually from 114 µM), most hits filed as inhibitors. 390,000 tested, 1% active. AID 588453; note: nearly all actives have a fitted effect of over 65% in size
#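 Rat TrxR1 (90 nM in the dispensed reagent) was pre-reduced with 400 uM NADPH for 5 min at room temperature, then incubated with compound for 15 min. After 400 uM selenite was added, NADPH fluorescence (Ex 340/Em 450 nm) was followed for 8 min.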
# GALK inh: inhibitors of human galactokinase; Purified GALK, Kinase-Glo residual ATP luminescence; Potency, µM (doses to about 57.5 µM), most hits filed as inhibitors; 270,000 tested, 0.007% active; P51570; AID 1868
#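 The enzyme phosphorylates galactose (100 uM) using ATP (35 uM); inhibition is detected as higher residual ATP, quantified by bioluminescence after 1 h reaction at room temperature, pH 8.0.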
# LDHA block: LDHA (human) enzyme inhibition | 480,000 tested, 0.15% active | P00338 | activity change, % (values are at about 110 or 230 µM) | purified LDHA, NADH/diaphorase-resazurin fluorescence; hits give low values; in the data active = activity change below about -30%; inconclusive = mostly about -25% to -30%
#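 Remaining NADH was detected by diaphorase (0.133 mg/mL) converting 37 µM resazurin to fluorescent resorufin, read at 0 and 20 minutes. The preceding 5-minute room-temperature reaction used 2 nM LDHA, 0.2 mM sodium pyruvate and 0.06 mM NADH at pH 7.4.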
# TrxR1 substrate: substrates of rat thioredoxin reductase 1 | O89049 | purified TrxR1 substrate turnover, NADPH consumption readout | Potency, µM (top dose mostly 114 µM) | 390,000 tested, 0.01% active; note: nearly all actives have a fitted effect of over 50% in size
#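 Rat TrxR1, dispensed at 90 nM, was prereduced with 400 uM NADPH (final) for 5 min at ~22 deg C, then incubated with compound 15 min before 400 uM selenite. A first-read NADPH fluorescence drop versus no-compound background flagged substrates.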
# Hits are given with their value; . = inactive; ? = inconclusive; / = no result shown. Unless noted, calls come from the whole dose curve; as a rule, active = well fitted curve in the direction sought with a large enough effect; inconclusive = small, poorly fitted or top-dose-only effect, or another doubt; inactive = no such curve, though single readings can be large; an effect the other way counts as inactive or inconclusive.
SMILES,Integrin act MD,PI4K2A inh,rTrxR1 inhibitor,GALK inh,LDHA block,TrxR1 substrate
Cc1ccc(NC(=O)CSc2ncnc3ccccc23)c(C)c1,/,/,/,/,.,/
O=C(CN1CCN(c2ccc(O)cc2)CC1)Nc1ccnn1Cc1ccccc1Cl,/,/,/,/,.,/
CSc1ccccc1NC(=O)CN(C)CC(=O)Nc1ccccc1F,.,.,.,.,-31,.
O=C(Nc1ccc(F)cc1)Nc1ccc(N2CCOCC2)c2nonc12,.,-59,.,.,.,.
CCc1cc(=O)n(CC(=O)N2CCCCC2CC)c(-c2ccccc2)n1 (stereo unspecified),/,/,/,/,.,/
Cc1ccc(C(=O)NC(C#N)=C(Cl)Cl)cc1,.,.,3.16µM,.,.,.
CCOc1ccc(-c2ccc(SC)nn2)cc1,.,-85,.,.,.,.
COc1cc(/C=N/NC(=O)c2cc(-c3ccccc3Cl)nc3ccccc23)cc(OC)c1O,.,.,.,/,.,.
CCOC(=O)c1cc([N+](=O)[O-])c([N+](=O)[O-])cc1NC(C)=O,.,.,3.16µM,/,.,.
CCOC(=O)/C(C(=O)Nc1ccccc1Cl)=C1/NC(C)(C)Cc2ccccc21,.,.,.,.,.,.
Cc1oc(-c2cccs2)nc1CS(=O)CC(=O)NCCc1ccccc1 (stereo unspecified),.,.,5.62µM,.,.,.
O=[N+]([O-])c1c(Nc2ccccc2O)cc(Cl)c2nonc12,.,.,0.708µM,.,.,.
Cc1cc(=O)c2c(o1)C(=O)c1occc1C2=O,.,?,32µM,/,.,.
COc1cc(/C=C2/N=C(C3CCCCC3)OC2=O)cc(OC)c1OC,.,.,?,.,.,.
CC(C)CNC(=O)C1CCN(c2ncnc3sc4c(c23)CCCC4)CC1,/,/,/,/,.,/
CCOc1ccccc1CNc1ccc(O)cc1,.,.,?,.,.,.
CC(C)(C)c1ccc(-c2nnc(SCC(=O)NCc3ccco3)n2Cc2ccco2)cc1,/,/,/,/,.,/
CCn1nc(C(=O)OCC(=O)Nc2ccc(Cl)c(C(F)(F)F)c2)c2ccccc2c1=O,/,/,/,/,.,/
O=C1C(Cl)=C(NS(=O)(=O)c2ccc([N+](=O)[O-])cc2)C(=O)c2ccccc21,.,.,0.794µM,.,.,.
Cc1ccccc1-c1nc(CS(=O)(=O)CC(=O)NCCCN2CCCC2=O)c(C)o1,.,.,25µM,.,.,.
CC(=O)NCc1ccc(C(=O)CSc2nnc(-c3ccncc3)n2Cc2ccccc2)o1,.,.,15.8µM,.,.,.
O=C(Oc1ccc(N(C(=O)c2ccncc2)S(=O)(=O)c2cccs2)cc1)c1ccncc1,?,.,40µM,.,.,.
COc1cc(/C=C/CN2CCN(Cc3ccc(C)o3)C(CCO)C2)ccc1O (stereo unspecified),14µM,.,.,.,.,.
CCOc1ccccc1N(C(=O)CNS(=O)(=O)c1ccccc1)C(CC)C(=O)NCc1ccco1 (stereo unspecified),.,.,25.1µM,.,.,.
Cc1ccc(C2CC(c3ccc4c(c3)OCO4)=NN2C(=O)CCC(=O)O)cc1 (stereo unspecified),/,/,/,/,.,/
SMILES,Integrin act MD,PI4K2A inh,rTrxR1 inhibitor,GALK inh,LDHA block,TrxR1 substrate
COc1ccc(S(=O)(=O)Nc2ccc(S(=O)(=O)Nc3nccs3)cc2)cc1,12.6µM,.,.,.,.,.
CCS(=O)(=O)N1CCN(C2CCC(C)CC2)CC1 (stereo unspecified),.,.,.,.,.,.
CCCCc1nn2cc(-c3cccc(Br)c3)nc2s1,/,/,/,/,.,/
Cn1nnnc1Sc1ncnc2scc(Br)c12,/,.,5.6µM,/,.,.
C/C(=N\NC(=O)Cc1cccs1)c1cccc2ccccc12,/,/,/,/,.,/
Cc1ccc(C)c(NC(=O)N2CCCC2c2ccccc2Cl)c1 (stereo unspecified),/,/,/,/,.,/
CCC1CCCCN1C(=O)Cn1c(-c2ccccc2)nc(C)cc1=O (stereo unspecified),/,/,/,/,-33,/
COc1cc(C(C[N+](=O)[O-])c2c(-c3ccccc3)cc3ccccn23)cc(OC)c1OC (stereo unspecified),.,.,1.78µM,.,.,.
Cc1ccc(C(=O)NCC#N)cc1,.,.,.,.,.,.
CC(C)c1ccc(NC(=O)Cc2nn(C)c(=O)c3ccccc23)cc1,/,/,/,/,.,/
N#Cc1c(Cl)nc(N/N=C/c2ccccc2)c(Cl)c1Cl,.,.,.,.,.,.
O=C(COc1ccc2cc(-c3ccccc3)c(=O)oc2c1)NCC1CCC(C(=O)O)CC1 (stereo unspecified),.,.,32µM,/,.,.
C/C=C\C=C/C(=O)Nc1cccc(C2=NOC3(C2)C[C@@H](C(N)=O)N(C(=O)COc2ccc(Cl)cc2)C3)c1 (stereo partly specified),.,.,5.6µM,.,.,.
CCOC(=O)c1c(-c2ccc(C)o2)csc1NC(=O)CN1CCCCC1,.,.,.,.,.,.
CCOc1cc(/C=C2/C(=O)ON=C2C)ccc1OCc1ccccc1,.,.,?,.,.,.
Nc1ccc2c(c1)C(=O)c1ccccc1-2,.,.,.,/,.,.
CNc1oc(Cc2ccccc2)nc1S(=O)(=O)c1ccc(Cl)cc1,.,.,11µM,.,.,.
COC(=O)Cc1c(C)c2cc3c(c(C)c2oc1=O)OCN(CCc1ccccc1F)C3,/,.,?,/,.,.
O=C1CC(NS(=O)(=O)c2ccc([N+](=O)[O-])cc2)CN1c1ccc(Cl)cc1 (stereo unspecified),.,.,50µM,/,.,.
COc1ccc(-c2cccc(NC(=O)c3ccco3)c2)nn1,.,.,?,/,.,.
O=C(CCCc1nc2ccccc2o1)NCc1ccccc1Cl,/,/,/,/,.,/
CCOc1ccc(C2c3c(-c4ccccc4)n[nH]c(=O)c3Nc3nnnn32)cc1 (stereo unspecified),/,/,/,/,.,/
O=C(NC1CCC(O)CC1)c1ccc(-c2ccc([N+](=O)[O-])cc2)o1 (stereo unspecified),.,.,3.16µM,.,.,.
O=C(c1cc(-c2ccco2)on1)N1CCc2ccccc2C1,.,.,31.6µM,.,.,.
CCOC(=O)c1c(-c2ccco2)csc1NC(=O)CSc1nnc(N)s1,.,?,?,.,.,.
O=[N+]([O-])c1c(Nc2ccccc2O)ccc2nonc12,.,.,.,.,.,.
O=C(COC(=O)/C=C/c1cccs1)Nc1nc(-c2ccccc2)cs1,.,.,56.2µM,.,.,.
N#C/C(=C\c1cccc(Br)c1)C(=O)N1CCCCC1,.,.,14µM,.,.,.
Cn1nnnc1Sc1ncnc2scc(I)c12,/,/,/,/,.,/
COc1cccc(N2CCN(CC(=O)NC(=O)NCC(F)(F)F)CC2)c1,/,/,/,/,.,/
